Data taken from the supplement of paper PMC11732987, “Enantioselective OTUD7B fragment discovery through chemoproteomics screening and high-throughput optimisation” (Communications Chemistry, 2025).

Assays:
Experiment in all cases: log2 ratio of Biotin-Ahx-Ub-VS probe labelling (fragment/DMSO); higher = less target engagement (more negative = stronger competition), active = hit call of the paper (q ≤ 0.05, log2 ratio ≤ -1)
Conditions in all cases: compound concentration: 200 uM; treatment time: 3 h
USP9X = USP9X (UniProt Q93008)
Method in brief: (§1)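 Using Biotin-Ahx-Ub-VS at 0.5 µM final for 1 h, DUBs were labelled in HEK293T lysate (495 µg per sample) that had first been treated in triplicate with fragment at 200 µM or vehicle for 3 h. NeutrAvidin enrichment, LysC and trypsin digestion and diaPASEF LC-MS/MS followed. Spectronaut label-free quantities were global-median-normalised. Values are average log2 fragment/vehicle ratios by unpaired t-test, using proteins with ≥2 unique peptides.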

UniProt O00487 = biological target: UniProt O00487
Method in brief: as §1

UniProt O00507 = biological target: UniProt O00507
Method in brief: as §1

UniProt P51784 = biological target: UniProt P51784
Method in brief: as §1

UniProt Q5T2D3 = biological target: T1, UniProt Q5T2D3
T1 sequence (whole entry): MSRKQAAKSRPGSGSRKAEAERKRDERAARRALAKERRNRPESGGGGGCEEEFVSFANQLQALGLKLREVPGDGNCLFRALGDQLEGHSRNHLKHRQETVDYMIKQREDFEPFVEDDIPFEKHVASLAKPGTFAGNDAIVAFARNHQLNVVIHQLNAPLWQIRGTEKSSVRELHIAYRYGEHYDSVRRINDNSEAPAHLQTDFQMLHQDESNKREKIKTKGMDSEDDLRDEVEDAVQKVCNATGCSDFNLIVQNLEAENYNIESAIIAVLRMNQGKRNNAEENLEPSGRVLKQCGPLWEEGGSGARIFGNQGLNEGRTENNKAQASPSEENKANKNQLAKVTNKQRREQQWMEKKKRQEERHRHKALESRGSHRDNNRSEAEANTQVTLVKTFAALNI
Method in brief: as §1

UniProt Q8TE49 = biological target: T2, UniProt Q8TE49
T2 sequence (whole entry): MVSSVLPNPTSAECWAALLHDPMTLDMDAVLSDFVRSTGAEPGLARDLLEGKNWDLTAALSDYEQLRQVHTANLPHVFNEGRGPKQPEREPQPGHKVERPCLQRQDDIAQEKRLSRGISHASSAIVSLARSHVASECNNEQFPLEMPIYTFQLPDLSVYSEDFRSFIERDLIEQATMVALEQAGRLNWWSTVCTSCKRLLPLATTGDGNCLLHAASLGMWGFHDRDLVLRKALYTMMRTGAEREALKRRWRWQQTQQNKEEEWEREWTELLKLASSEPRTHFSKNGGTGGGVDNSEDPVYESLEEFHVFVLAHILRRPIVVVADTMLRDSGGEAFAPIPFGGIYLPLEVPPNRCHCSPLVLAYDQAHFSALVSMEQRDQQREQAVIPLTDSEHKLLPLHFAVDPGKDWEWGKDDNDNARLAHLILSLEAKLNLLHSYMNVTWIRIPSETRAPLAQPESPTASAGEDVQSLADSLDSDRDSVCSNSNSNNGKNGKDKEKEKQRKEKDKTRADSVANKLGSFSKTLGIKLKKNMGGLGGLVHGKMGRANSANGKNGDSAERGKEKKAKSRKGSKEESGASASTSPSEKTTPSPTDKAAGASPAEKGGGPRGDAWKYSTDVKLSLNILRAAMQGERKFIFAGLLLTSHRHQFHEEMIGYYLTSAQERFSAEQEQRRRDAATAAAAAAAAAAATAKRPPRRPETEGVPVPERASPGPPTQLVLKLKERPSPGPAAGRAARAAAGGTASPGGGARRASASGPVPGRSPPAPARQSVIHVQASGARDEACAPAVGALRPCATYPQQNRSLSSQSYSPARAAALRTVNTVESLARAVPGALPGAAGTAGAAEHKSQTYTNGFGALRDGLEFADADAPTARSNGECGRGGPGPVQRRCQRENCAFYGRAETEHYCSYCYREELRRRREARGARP
Method in brief: as §1

UniProt Q9P2H5 = biological target: T3, UniProt Q9P2H5
T3 sequence (whole entry): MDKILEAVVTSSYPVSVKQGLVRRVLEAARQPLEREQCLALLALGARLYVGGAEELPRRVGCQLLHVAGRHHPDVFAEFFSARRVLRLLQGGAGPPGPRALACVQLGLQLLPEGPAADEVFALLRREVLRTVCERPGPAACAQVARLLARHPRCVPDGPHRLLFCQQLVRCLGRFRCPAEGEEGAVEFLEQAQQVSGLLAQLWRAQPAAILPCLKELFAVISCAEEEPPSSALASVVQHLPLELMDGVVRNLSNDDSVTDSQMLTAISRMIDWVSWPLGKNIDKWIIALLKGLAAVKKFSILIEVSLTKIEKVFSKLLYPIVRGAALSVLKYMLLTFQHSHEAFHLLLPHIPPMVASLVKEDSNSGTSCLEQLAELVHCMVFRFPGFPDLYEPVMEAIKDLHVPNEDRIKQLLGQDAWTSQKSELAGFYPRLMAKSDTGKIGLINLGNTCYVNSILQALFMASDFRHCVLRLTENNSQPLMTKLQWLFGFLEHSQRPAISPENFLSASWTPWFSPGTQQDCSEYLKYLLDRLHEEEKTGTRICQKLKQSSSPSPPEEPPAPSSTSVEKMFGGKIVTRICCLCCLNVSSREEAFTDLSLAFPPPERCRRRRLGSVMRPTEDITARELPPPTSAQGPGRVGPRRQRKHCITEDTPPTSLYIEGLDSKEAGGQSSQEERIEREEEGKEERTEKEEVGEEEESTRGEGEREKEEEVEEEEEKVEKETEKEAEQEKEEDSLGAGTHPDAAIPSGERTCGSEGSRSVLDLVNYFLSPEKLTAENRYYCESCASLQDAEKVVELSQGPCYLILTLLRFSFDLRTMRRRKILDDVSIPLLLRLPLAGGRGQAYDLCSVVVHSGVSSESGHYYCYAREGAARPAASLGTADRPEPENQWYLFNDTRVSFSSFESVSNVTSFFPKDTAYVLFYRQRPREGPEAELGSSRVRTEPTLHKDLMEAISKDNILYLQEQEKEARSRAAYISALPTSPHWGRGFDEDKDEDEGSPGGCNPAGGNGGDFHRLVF
Method in brief: as §1

UniProt Q9UGI0 = biological target: T4, UniProt Q9UGI0
T4 sequence (whole entry): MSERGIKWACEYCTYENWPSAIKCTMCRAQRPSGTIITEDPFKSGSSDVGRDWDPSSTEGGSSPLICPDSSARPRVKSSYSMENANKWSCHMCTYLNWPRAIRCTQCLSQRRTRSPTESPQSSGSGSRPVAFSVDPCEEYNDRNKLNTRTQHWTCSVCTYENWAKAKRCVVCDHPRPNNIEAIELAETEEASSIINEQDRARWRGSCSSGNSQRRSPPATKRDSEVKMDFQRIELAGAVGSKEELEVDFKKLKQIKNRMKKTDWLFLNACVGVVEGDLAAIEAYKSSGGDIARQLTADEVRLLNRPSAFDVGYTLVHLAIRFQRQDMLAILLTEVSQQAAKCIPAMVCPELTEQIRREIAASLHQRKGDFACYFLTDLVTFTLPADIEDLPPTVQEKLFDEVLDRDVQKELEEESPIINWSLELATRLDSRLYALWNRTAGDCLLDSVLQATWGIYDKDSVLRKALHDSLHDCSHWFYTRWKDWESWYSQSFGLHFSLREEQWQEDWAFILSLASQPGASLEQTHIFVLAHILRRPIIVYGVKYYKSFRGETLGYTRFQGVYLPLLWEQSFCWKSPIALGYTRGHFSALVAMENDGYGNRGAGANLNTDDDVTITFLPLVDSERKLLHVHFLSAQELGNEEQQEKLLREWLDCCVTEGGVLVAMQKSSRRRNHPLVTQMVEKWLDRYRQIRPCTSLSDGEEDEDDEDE
Method in brief: as §1

YOD1 = biological target: T5, YOD1 (UniProt Q5VVQ6)
T5 sequence (whole entry): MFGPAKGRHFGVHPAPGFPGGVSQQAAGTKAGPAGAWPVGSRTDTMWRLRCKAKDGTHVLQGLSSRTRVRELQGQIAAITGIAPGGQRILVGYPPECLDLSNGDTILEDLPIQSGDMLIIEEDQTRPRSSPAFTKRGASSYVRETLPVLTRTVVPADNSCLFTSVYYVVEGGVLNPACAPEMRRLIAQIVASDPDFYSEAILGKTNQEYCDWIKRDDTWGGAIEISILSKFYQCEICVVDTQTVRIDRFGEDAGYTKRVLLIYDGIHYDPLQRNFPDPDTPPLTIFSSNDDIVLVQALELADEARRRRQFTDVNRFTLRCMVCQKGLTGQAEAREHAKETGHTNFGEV
Method in brief: as §1

Measured: log2 ratio of Biotin-Ahx-Ub-VS probe labelling

Chain of UniProt P51784 (P51784 whole entry): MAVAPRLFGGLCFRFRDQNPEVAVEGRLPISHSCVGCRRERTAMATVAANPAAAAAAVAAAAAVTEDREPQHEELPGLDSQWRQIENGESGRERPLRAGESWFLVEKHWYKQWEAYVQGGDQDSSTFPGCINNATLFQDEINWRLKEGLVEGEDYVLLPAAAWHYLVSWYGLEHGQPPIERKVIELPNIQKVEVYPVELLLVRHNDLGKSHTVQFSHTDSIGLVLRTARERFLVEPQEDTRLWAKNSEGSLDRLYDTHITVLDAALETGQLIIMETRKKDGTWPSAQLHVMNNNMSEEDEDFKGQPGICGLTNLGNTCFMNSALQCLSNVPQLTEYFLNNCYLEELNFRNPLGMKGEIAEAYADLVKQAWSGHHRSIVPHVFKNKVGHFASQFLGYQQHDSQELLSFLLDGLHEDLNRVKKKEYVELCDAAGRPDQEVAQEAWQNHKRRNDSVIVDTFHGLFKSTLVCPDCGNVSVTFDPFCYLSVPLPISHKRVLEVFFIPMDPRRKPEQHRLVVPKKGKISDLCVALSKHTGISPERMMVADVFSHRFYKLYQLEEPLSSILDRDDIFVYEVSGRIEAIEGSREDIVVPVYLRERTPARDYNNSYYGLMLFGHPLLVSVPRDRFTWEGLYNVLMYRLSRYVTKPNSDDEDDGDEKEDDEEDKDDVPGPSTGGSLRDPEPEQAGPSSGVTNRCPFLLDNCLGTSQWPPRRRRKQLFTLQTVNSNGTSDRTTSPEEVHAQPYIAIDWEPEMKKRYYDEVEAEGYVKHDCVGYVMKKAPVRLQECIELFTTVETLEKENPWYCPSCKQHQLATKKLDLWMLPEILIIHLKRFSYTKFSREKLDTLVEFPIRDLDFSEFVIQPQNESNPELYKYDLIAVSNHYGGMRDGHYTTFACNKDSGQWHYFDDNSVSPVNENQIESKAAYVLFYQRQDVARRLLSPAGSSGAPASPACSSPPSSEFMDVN
Chain of USP9X (Q93008 whole entry, the tested form may be a part): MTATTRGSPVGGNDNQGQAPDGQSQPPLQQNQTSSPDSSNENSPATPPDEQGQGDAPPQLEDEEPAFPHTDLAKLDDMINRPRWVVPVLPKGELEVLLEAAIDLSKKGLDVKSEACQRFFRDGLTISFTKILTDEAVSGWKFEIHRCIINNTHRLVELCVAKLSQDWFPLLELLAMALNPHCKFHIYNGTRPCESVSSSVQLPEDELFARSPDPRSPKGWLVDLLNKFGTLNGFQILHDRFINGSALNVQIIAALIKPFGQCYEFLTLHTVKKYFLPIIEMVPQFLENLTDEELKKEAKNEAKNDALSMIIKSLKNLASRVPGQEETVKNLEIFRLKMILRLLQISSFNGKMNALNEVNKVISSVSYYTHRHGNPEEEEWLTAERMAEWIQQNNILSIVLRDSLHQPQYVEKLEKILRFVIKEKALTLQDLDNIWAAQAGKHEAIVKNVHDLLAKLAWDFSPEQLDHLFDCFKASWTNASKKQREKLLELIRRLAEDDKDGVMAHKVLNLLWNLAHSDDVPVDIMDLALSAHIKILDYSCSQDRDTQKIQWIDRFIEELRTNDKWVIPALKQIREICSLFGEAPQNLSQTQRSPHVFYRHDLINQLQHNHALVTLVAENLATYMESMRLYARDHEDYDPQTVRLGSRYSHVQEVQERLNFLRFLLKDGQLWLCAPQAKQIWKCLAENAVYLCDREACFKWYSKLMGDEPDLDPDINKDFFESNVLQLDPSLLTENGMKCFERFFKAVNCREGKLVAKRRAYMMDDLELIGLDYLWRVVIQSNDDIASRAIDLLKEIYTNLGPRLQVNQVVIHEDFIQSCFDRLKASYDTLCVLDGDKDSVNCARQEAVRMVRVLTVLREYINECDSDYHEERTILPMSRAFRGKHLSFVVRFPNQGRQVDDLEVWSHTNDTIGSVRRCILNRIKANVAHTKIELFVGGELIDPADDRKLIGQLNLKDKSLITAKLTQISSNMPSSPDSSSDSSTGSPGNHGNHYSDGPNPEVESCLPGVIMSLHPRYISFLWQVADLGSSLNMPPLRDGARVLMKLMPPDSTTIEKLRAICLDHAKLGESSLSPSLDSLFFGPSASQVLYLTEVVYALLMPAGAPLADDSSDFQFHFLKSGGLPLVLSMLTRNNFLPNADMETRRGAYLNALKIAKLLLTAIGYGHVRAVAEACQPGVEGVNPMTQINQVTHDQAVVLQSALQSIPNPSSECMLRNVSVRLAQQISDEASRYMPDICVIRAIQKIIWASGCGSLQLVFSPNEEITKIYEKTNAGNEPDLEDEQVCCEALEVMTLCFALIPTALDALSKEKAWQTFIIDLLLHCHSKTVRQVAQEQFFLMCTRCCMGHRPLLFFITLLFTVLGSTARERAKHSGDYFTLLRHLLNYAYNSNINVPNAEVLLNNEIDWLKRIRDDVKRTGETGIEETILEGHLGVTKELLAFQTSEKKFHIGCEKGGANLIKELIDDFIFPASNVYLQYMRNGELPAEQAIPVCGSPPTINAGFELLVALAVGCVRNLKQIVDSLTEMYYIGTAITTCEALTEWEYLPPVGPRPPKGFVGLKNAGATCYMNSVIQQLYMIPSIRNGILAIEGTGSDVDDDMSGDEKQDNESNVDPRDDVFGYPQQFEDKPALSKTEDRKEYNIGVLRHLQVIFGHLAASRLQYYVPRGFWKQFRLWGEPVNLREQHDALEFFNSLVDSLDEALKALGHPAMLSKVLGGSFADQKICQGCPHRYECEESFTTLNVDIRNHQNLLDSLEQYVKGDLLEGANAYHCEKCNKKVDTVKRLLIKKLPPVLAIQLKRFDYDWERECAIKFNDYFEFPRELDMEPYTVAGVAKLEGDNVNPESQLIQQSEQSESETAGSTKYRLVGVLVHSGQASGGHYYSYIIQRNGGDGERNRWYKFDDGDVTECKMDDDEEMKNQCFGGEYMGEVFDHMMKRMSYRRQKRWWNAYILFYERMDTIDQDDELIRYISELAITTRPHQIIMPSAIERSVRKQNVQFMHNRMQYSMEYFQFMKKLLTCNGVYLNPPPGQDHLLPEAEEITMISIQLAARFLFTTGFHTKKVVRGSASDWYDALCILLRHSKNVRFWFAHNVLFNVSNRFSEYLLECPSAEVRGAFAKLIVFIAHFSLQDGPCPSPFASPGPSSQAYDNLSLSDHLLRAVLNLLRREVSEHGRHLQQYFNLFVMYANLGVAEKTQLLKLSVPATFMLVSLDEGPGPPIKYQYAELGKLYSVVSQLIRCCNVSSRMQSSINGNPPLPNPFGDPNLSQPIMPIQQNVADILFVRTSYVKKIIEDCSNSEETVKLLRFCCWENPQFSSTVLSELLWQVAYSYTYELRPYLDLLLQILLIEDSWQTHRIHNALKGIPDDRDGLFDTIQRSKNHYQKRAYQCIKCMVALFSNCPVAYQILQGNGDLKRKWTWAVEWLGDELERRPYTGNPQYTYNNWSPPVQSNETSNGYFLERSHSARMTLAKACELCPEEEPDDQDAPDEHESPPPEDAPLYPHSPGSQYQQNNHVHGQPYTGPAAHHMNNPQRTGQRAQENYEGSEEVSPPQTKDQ
Chain of UniProt O00487 (O00487 whole entry): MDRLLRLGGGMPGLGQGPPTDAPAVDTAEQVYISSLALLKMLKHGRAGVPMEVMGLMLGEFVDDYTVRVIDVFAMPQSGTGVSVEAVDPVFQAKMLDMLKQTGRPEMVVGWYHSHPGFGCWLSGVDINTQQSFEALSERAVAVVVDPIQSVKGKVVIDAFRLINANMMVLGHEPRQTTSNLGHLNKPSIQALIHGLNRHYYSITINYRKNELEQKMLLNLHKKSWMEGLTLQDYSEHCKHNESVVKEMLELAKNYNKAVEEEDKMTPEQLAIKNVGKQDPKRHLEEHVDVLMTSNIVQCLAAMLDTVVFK

O=C(CCl)N[C@H]1CCS(=O)(=O)c2ccccc21
inactive: USP9X -0.14 | UniProt O00487 -0.0201 | UniProt O00507 -0.141 | UniProt P51784 -0.134 | UniProt Q5T2D3 -0.0599 | UniProt Q8TE49 -0.609 | UniProt Q9P2H5 -0.0511 | UniProt Q9UGI0 -0.158 | YOD1 0.0852
